Source: PubChem (several laboratories)
The list is not random: actives were taken first. Their share in the collection is about 27%.
CYP2C9 activ: increases human cytochrome P450 2C9 activity | P11712 | recombinant CYP2C9, luciferin-H conversion, luminescence; active compounds read high; factor 1 = untreated enzyme, 0 = blocked | activation factor at 5 µM | 1.4% of 96,000 active;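 active means activation factor of 2 or more for CYP2C9 at a 5 µM dose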
CYP2C19 inhib: human CYP2C19 inhibition. CYP2C19 Supersomes, luciferin-H EGE luminescence, 30 min. inhibition, % at 5 µM. 21% of 96,000 active. AID 778;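 active means CYP2C19 inhibition above a set limit at 5 µM in the primary screen, cut at about 50% in these data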
Target sequence (P33261 whole entry, looked up): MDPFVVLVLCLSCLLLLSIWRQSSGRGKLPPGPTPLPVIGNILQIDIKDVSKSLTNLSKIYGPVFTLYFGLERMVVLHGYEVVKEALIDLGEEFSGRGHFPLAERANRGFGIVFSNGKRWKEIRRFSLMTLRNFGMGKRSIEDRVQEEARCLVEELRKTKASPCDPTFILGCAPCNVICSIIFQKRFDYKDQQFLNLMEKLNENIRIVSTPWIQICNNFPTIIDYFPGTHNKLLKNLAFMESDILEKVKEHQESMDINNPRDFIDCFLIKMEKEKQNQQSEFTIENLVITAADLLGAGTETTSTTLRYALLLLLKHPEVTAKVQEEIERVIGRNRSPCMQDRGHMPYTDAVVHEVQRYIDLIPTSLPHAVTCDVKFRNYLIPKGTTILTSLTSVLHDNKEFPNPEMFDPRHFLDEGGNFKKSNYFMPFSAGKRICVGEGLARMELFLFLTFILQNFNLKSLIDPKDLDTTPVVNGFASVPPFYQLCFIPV
CYP2C19 activ: increases human CYP2C19 enzyme activity; activation factor at 5 µM; AID 1025; recombinant CYP2C19, luciferin-H EGE luminescence; active compounds read high; 0 = fully inhibited enzyme, 1 = untreated enzyme; 96,000 tested, under 10 active;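 active means activation factor of at least 2 at 5 µM in the primary screen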
sEH activator: activators of human soluble epoxide hydrolase; AID 717; purified human sEH enzymatic activity, activator screen; activation, % at 2 µM; 0.04% of 91,000 active; in the data active means activation above about 37%
sEH inhibitor: soluble epoxide hydrolase (human) inhibition; P34913; recombinant human sEH enzymatic activity assay; inhibition, % at 2 µM; 0.34% of 91,000 active; AID 707; in the data active means inhibition above about 80%
CYP2C9 inhib: blocks human cytochrome P450 2C9; P11712; CYP2C9 Supersomes, luciferin-H conversion, luminescence; inhibition, % at 5 µM; 20% of 96,000 active;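 active means blocking of liver enzyme CYP2C9 beyond about 50% at 5 µM, limit read from the data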
A number is an active result; i = inactive; nt = not tested or not shown.

SMILES	CYP2C9 activ	CYP2C19 inhib	CYP2C19 activ	sEH activator	sEH inhibitor	CYP2C9 inhib
O=C(COC(=O)c1ccccc1NC(=O)c1ccco1)NCc1ccc2c(c1)OCO2	i	i	i	i	i	i
Cc1cc(C(=O)NCc2cccs2)n(-c2ccccc2)n1	i	i	i	i	i	59
O=C(CSc1nnnn1-c1cccc2ccccc12)N1CCOCC1	2.9	i	i	i	i	i
CCN(CC)C(=O)C1CCCN(C(=O)Nc2ccc3nsnc3c2)C1 (centres undefined)	i	59	i	i	i	i
Cc1nc(S(=O)(=O)N2CCOCC2)c(C#N)c(C)c1Cl	i	i	i	i	i	i
CCSc1nc(N)c2c(C)c(C)sc2n1	nt	nt	nt	i	i	nt
O=C(NCc1ccco1)C1CCCN1S(=O)(=O)c1ccc2ccccc2c1 (centres undefined)	i	88	i	i	i	i
NC(=O)c1c(NC(=O)CSc2nnc(-c3ccco3)n2-c2ccccc2)sc2c1CCC2	i	69	i	nt	nt	94
COc1ccc(S(=O)(=O)N(C)CC(=O)NC2CCCCC2)cc1OC	i	i	i	i	i	i
CS(=O)(=O)N(CC(=O)NC1CCCCCC1)Cc1ccc(Cl)cc1	i	i	i	i	i	i
Cc1ccc(S(=O)(=O)N(C)CC(=O)Nc2ccccc2)cc1	i	62.8	i	i	i	i
O=C(NCCN1CCOCC1)c1ccc2c(c1)ncn2C1CCCCC1	i	i	i	i	i	i
Cc1c(C(=O)O)sc(=S)n1CCOc1ccccc1	i	i	i	i	i	i
COc1ccc(N2C(=O)NC(NC(=O)c3ccncc3)(C(F)(F)F)C2=O)cc1 (centres undefined)	i	i	i	i	i	55.1
Cc1cc(C(=O)CSc2nnc(NCc3ccccc3)s2)c(C)n1C	i	i	i	i	i	i
C=CCn1c(SCc2c(C)noc2C)nc2sc3c(c2c1=O)CCCCC3	i	56	i	i	i	95
CC(C)Cc1nnc(NS(=O)(=O)Cc2ccccc2)s1	i	i	i	i	i	63
CCNC(=S)N/N=C/c1cccs1	i	i	i	i	i	i
Cc1nc2c3c(-c4ccccc4)c(-c4ccccc4)oc3ncn2n1	i	i	i	nt	nt	i
CCC1=C(OC(=O)c2ccccc2)C(C)(C)C(c2ccccc2)OC1=O (centres undefined)	i	i	i	i	i	i
CN(C)S(=O)(=O)c1cccc(-c2nnc(-c3ccccc3)o2)c1	i	i	i	i	i	92
CCS(=O)(=O)N1Cc2ccccc2CC1C(=O)NC(C)C12CC3CC(CC(C3)C1)C2 (centres undefined)	i	i	i	i	i	i
CCOC(=O)c1c(Nc2ccccc2)sc(/C=C2\C=Nc3ccccc32)c1O	i	i	i	i	i	73
COc1ccc(NC(=O)C2CCN(S(=O)(=O)c3c(C)noc3C)CC2)cc1Cl	i	78	i	i	i	68
O=P(Cc1ccccn1)(c1ccccc1)c1ccccc1	i	i	i	i	i	i
SMILES	CYP2C9 activ	CYP2C19 inhib	CYP2C19 activ	sEH activator	sEH inhibitor	CYP2C9 inhib
O=C(Nc1nncs1)C1COc2ccccc2O1 (centres undefined)	i	i	i	i	i	i
Cc1ccc(NC(=O)C2C3C=CC4(CN(Cc5cccnc5)C(=O)C24)O3)cc1F (centres undefined)	i	58	i	nt	nt	i
Cc1ccccc1OCC(=O)Nc1ccccc1N1CCCCC1	i	i	i	i	i	i
COc1ccccc1NC(=O)C1C2C=CC3(CN(Cc4cccnc4)C(=O)C13)O2 (centres undefined)	i	i	i	i	i	i
CCOC(=O)N1CCN(Cc2nc(N)nc(Nc3ccc(Oc4ccccc4)cc3)n2)CC1	i	i	i	i	i	81
CCOC(=O)C(C)Oc1ccc2c(C)cc(=O)oc2c1C(C)=O (centres undefined)	i	58.2	i	i	i	i
Cc1nnc(NC(=O)Oc2ccccc2)s1	i	i	i	i	i	i
O=C1NCC(c2ccccc2)C1C(=O)N/N=C\c1ccc(-c2cccc(Cl)c2Cl)o1 (centres undefined)	i	i	i	i	i	59.1
O=S1(=O)CCN2C(c3ccc4c(c3)CCCC4)=CSC2=N1	i	i	i	nt	nt	i
Cc1cc(C)c(NC(=O)COc2ccccc2C(=O)Nc2ccc3c(c2)oc2ccccc23)c(C)c1	i	i	i	i	i	96.8
O=C(NC1CCCCC1)C(c1ccc2ncccc2c1)N(Cc1ccccc1)C(=O)c1cccs1 (centres undefined)	i	i	i	i	i	73
CNC(=O)C1CC(=O)N(Cc2ccc3c(c2)OCO3)C(=Nc2ccc(OC)cc2)S1 (centres undefined)	i	56.1	i	i	i	i
CN1CCN(CC#CC2(O)CCCCC2)CC1	i	i	i	i	i	i
CCCCCOC(=O)CSc1n[nH]c(=O)[nH]c1=O	i	i	i	i	i	i
COc1ccc(CNc2ccc3c(c2)nc(C)n3C)cc1	i	57.9	i	i	i	i
O=C1OCC(CO)(CO)N=C1NNc1cc(Cl)ccc1Cl	i	77	i	i	i	56
CCOC(=O)C1CCCN(C(=O)CCn2nc(-c3ccccc3)ccc2=O)C1 (centres undefined)	i	i	i	i	i	i
CCCOC(=S)Nc1ccccc1	i	62	i	i	i	i
Cc1ccc(S(=O)(=O)Nc2cc(C(=O)N3CCOCC3)ccc2N2CCCCC2)cc1	i	i	i	i	i	57
O=C(O)COc1ccc(Cl)cc1CO	i	i	i	i	i	i
COc1ccccc1CNC(=O)c1cc2c(C)nn(Cc3ccc(F)cc3)c2s1	i	i	i	i	i	78
CCOC(=O)N1CCN(Cc2cc(=O)oc3ccc(Cl)cc23)CC1	i	73	i	i	i	56
CCOC(=O)CCNC(=O)Nc1ccc2nc(C)n(Cc3ccccc3Cl)c(=O)c2c1	i	55	i	i	i	94
CN(Cc1ccccc1)C(=O)CNC(=O)Cn1cnc2ccccc2c1=O	i	i	i	i	i	i
CCOC(=O)C(C)Oc1ccc2c(CC)cc(=O)oc2c1C (centres undefined)	i	i	i	i	i	60.3
SMILES	CYP2C9 activ	CYP2C19 inhib	CYP2C19 activ	sEH activator	sEH inhibitor	CYP2C9 inhib
O=C(CSc1nc(-c2ccccc2Cl)ns1)NCc1ccco1	i	i	i	i	i	63
CCOC(=O)c1sc2nc(SCC#N)n(CCCN3CCCC3=O)c(=O)c2c1C	i	55	i	i	i	79
CC(C)n1c2ccccc2c2nc3ccccc3nc21	i	i	i	i	i	i
COc1ccccc1NC(=O)Cc1noc(CSc2cccc[n+]2[O-])n1	i	i	i	i	i	i
Nc1n[nH]c(-c2ccccc2)c1-c1ccccc1	i	i	i	nt	nt	i
CCOc1ccc(NC(=O)CC2C(=O)N(c3ccccc3)C(=S)N2Cc2ccccn2)cc1 (centres undefined)	i	i	i	i	i	i
CCCCCn1c(N2CCN(Cc3ccccc3)CC2)nc2c1c(=O)[nH]c(=O)n2C	i	61	i	i	i	i
Cc1c(NS(=O)(=O)c2ccc(Br)s2)c(=O)n(-c2ccccc2)n1C	i	i	i	i	i	54
c1ccc2c(c1)nnn2-c1ncnc2sc3c(c12)CCCC3	2.1	i	i	i	i	i
